Experimental data reported in publication PMC7862700, “An all-to-all approach to the identification of sequence-specific readers for epigenetic DNA modifications on cytosine”.

Tests used:
Experiment in all cases: DAPPL (digital affinity profiling via proximity ligation, sequencing); 10 mM Tris-HCl pH 7.5, 50 mM NaCl, 1 mM DTT, 4% glycerol, room temperature, 30 min; GST-TFs on glutathione beads, 16-mer random dsDNA library, 0.1% formaldehyde crosslink after washing; high values mean tight binding
[1] = biological target: T1, FLI1 (Homo sapiens, UniProt Q01543 1-452); settings: protein: recombinant; tags: N-terminal GST; dsDNA, one strand shown
T1 sequence: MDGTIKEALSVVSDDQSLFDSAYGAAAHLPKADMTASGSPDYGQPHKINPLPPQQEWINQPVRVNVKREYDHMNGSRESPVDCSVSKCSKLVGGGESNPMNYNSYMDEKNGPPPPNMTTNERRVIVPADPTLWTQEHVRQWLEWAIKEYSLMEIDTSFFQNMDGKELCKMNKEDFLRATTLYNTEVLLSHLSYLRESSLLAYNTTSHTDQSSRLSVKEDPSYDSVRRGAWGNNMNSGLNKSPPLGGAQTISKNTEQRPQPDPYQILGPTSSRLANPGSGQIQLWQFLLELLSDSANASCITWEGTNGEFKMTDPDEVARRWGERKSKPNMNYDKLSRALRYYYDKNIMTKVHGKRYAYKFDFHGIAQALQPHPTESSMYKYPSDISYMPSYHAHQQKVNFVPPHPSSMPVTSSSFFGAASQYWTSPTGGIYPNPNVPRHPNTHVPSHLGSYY
Procedure, shortened: (§1)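 Binding signal is given per hexamer as its read frequency for a factor divided by its frequency in the tag-only sample. GST-fused human transcription factors were expressed in yeast, captured on glutathione beads, barcoded with DNA and pooled with that sample, then incubated with 200 nmole of a 16-mer random double-stranded DNA library in Tris/NaCl/DTT/glycerol buffer for 30 min at room temperature. The pools were then washed, crosslinked, proximity-ligated, amplified by PCR and sequenced on an Illumina NextSeq500.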

[2] = biological target: T2, ELK1 (Homo sapiens, UniProt P19419 1-428); settings: protein: recombinant; tags: N-terminal GST; dsDNA, one strand shown
T2 sequence: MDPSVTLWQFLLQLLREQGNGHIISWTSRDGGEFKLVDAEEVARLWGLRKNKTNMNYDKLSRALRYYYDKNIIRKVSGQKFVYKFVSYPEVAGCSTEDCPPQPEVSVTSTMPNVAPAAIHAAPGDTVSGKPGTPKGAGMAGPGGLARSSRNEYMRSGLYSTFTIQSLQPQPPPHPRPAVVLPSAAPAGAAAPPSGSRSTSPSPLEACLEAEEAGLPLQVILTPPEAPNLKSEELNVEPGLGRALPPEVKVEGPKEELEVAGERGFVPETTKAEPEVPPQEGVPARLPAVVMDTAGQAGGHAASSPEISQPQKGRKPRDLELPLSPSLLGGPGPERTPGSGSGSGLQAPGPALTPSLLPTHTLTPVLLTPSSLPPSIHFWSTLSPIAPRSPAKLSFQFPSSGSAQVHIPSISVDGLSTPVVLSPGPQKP
Procedure, shortened: as §1

[3] = biological target: T3, GABPA (Homo sapiens, UniProt Q06546 1-454); settings: protein: recombinant; tags: N-terminal GST; dsDNA, one strand shown
T3 sequence: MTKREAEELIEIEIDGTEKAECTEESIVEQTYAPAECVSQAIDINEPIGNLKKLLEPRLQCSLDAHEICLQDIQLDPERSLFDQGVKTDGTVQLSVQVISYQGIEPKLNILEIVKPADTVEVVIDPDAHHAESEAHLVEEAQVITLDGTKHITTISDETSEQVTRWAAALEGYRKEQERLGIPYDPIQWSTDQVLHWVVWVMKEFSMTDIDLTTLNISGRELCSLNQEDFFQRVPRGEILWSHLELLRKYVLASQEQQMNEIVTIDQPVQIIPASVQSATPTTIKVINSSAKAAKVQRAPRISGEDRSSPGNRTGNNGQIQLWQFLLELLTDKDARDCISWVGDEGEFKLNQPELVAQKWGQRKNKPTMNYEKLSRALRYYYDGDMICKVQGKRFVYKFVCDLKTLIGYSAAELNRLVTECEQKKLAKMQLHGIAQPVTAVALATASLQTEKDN
Procedure, shortened: as §1

[4] = biological target: T4, ERG (Homo sapiens, UniProt P11308 1-479); settings: protein: recombinant; tags: N-terminal GST; dsDNA, one strand shown
T4 sequence: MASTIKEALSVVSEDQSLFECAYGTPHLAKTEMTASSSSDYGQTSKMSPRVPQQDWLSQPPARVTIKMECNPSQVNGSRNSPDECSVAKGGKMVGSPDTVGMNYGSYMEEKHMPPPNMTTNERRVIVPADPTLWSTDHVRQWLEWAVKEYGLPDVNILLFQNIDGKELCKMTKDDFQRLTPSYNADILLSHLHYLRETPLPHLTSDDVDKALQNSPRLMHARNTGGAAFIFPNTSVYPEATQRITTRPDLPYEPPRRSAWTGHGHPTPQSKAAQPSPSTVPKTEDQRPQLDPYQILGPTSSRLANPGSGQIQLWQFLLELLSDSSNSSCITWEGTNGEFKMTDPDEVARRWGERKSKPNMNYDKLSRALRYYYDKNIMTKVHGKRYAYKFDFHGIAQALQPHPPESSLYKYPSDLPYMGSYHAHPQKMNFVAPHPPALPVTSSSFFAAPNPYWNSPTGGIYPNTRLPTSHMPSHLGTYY
Procedure, shortened: as §1

[5] = biological target: ELF1 (Homo sapiens, UniProt P32519 1-619); settings: protein: recombinant; tags: N-terminal GST; dsDNA, one strand shown
Procedure, shortened: as §1

[6] = biological target: T5, EHF (Homo sapiens, UniProt Q9NZC4 1-300); settings: protein: recombinant; tags: N-terminal GST; dsDNA, one strand shown
T5 sequence: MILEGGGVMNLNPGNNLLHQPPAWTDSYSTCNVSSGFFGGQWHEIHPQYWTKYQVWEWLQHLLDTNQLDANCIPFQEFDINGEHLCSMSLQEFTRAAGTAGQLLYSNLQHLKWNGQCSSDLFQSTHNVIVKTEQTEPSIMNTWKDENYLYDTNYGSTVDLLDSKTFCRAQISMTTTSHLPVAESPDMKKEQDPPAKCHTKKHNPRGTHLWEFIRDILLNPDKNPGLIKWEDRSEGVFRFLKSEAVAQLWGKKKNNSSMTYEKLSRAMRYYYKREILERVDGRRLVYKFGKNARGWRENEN
Procedure, shortened: as §1

[7] = biological target: SPI1 (Homo sapiens, UniProt P17947 1-270); settings: protein: recombinant; tags: N-terminal GST; dsDNA, one strand shown
Procedure, shortened: as §1

[8] = biological target: SPIB (Homo sapiens, UniProt Q01892 1-262); settings: protein: recombinant; tags: N-terminal GST; dsDNA, one strand shown
Procedure, shortened: as §1

[9] = biological target: T6, ELK3 (Homo sapiens, UniProt P41970 1-407); settings: protein: recombinant; tags: N-terminal GST; dsDNA, one strand shown
T6 sequence: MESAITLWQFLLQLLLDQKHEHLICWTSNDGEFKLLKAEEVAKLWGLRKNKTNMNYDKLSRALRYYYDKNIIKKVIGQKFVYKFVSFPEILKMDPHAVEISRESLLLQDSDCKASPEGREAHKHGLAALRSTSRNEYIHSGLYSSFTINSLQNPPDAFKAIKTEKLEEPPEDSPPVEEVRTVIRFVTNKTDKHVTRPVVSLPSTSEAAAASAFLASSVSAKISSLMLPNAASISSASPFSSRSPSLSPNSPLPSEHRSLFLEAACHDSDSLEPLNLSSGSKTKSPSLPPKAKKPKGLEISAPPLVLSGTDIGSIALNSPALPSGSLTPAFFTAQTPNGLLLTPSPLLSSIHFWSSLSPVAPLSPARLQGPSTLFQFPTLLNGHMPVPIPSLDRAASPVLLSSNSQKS
Procedure, shortened: as §1

[10] = biological target: T7, FEV (Homo sapiens, UniProt Q99581 1-238); settings: protein: recombinant; tags: N-terminal GST; dsDNA, one strand shown
T7 sequence: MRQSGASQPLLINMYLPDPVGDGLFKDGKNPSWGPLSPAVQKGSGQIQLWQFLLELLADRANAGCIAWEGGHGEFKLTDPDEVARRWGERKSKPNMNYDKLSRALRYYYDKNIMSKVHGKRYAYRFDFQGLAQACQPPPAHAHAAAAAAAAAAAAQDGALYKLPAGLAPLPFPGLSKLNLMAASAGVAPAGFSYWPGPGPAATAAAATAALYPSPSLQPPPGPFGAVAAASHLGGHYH
Procedure, shortened: as §1

[11] = biological target: ETV5 (Homo sapiens, UniProt P41161 1-510); settings: protein: recombinant; tags: N-terminal GST; dsDNA, one strand shown
Procedure, shortened: as §1

[12] = biological target: HSF1 (Homo sapiens, UniProt Q00613 1-529); settings: protein: recombinant; tags: N-terminal GST; chain copies: 3; dsDNA, one strand shown
Procedure, shortened: as §1

[13] = biological target: T8, SPIC (Homo sapiens, UniProt Q8N5J4 1-248); settings: protein: recombinant; tags: N-terminal GST; dsDNA, one strand shown
T8 sequence: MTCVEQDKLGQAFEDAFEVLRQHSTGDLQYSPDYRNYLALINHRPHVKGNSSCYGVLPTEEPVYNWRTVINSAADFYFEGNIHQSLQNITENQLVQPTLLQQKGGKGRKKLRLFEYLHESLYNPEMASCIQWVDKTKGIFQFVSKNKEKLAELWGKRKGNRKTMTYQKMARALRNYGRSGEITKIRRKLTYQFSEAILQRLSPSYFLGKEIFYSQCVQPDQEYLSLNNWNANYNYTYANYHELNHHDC
Procedure, shortened: as §1

[14] = biological target: ELF4 (Homo sapiens, UniProt Q99607 1-663); settings: protein: recombinant; tags: N-terminal GST; dsDNA, one strand shown
Procedure, shortened: as §1

[15] = biological target: T9, ELK4 (Homo sapiens, UniProt P28324-2 1-405); settings: protein: recombinant; tags: N-terminal GST; dsDNA, one strand shown
T9 sequence: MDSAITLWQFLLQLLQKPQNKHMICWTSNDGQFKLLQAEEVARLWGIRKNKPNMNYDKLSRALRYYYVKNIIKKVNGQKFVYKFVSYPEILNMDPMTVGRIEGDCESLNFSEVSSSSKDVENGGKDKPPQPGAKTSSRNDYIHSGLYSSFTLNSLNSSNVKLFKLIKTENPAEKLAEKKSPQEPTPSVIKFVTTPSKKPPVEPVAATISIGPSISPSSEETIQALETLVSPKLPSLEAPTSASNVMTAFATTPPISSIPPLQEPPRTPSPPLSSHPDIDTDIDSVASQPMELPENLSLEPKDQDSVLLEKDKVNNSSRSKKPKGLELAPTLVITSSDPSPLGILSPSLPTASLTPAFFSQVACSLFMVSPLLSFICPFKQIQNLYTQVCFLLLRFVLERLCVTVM
Procedure, shortened: as §1

[16] = biological target: T10, ETV2 (Homo sapiens, UniProt O00321 1-342); settings: protein: recombinant; tags: N-terminal GST; dsDNA, one strand shown
T10 sequence: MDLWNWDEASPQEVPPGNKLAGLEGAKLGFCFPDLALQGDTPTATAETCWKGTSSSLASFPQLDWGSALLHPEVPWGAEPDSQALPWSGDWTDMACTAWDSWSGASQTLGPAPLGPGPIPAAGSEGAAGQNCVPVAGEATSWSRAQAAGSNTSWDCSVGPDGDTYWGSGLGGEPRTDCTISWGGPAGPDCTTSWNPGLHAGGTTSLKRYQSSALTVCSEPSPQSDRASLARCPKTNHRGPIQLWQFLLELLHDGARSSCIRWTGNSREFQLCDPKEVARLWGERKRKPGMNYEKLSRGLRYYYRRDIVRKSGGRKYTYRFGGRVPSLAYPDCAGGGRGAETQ
Procedure, shortened: as §1

[17] = biological target: T11, ELF3 (Homo sapiens, UniProt P78545 1-371); settings: protein: recombinant; tags: N-terminal GST; dsDNA, one strand shown
T11 sequence: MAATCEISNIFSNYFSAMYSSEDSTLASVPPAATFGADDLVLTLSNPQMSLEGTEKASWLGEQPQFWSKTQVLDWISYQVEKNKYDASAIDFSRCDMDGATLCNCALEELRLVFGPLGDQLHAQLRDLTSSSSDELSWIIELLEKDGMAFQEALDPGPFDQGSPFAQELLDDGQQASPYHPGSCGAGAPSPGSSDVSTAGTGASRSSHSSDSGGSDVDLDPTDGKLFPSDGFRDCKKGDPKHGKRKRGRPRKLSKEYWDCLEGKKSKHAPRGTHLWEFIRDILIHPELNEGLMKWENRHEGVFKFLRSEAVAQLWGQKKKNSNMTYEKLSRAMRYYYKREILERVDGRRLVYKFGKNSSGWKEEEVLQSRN
Procedure, shortened: as §1

[18] = biological target: CRX (Homo sapiens, UniProt O43186 1-299); settings: protein: recombinant; tags: N-terminal GST; dsDNA, one strand shown
Procedure, shortened: as §1

[19] = biological target: ETV1 (Homo sapiens, UniProt P50549 1-477); settings: protein: recombinant; tags: N-terminal GST; dsDNA, one strand shown
Procedure, shortened: as §1

Sequence of ELF4 (Q99607 whole entry): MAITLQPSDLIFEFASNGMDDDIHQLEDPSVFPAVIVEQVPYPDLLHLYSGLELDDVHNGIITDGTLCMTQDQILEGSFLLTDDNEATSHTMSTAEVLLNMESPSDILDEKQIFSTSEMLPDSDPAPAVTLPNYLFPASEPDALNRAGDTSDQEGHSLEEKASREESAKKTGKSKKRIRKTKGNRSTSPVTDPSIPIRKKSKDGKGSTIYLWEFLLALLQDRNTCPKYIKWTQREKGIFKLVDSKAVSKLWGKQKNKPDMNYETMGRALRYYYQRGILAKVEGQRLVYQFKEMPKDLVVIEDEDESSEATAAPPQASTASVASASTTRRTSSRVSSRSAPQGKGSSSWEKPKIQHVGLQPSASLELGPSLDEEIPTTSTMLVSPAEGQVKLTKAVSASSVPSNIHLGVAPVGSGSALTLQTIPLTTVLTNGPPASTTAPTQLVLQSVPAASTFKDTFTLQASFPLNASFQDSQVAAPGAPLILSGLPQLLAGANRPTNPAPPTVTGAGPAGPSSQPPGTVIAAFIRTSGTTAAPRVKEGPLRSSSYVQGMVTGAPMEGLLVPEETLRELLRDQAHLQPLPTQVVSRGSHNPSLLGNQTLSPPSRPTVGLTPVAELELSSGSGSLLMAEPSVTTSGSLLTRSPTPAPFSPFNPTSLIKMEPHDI
Sequence of SPIB (Q01892 whole entry): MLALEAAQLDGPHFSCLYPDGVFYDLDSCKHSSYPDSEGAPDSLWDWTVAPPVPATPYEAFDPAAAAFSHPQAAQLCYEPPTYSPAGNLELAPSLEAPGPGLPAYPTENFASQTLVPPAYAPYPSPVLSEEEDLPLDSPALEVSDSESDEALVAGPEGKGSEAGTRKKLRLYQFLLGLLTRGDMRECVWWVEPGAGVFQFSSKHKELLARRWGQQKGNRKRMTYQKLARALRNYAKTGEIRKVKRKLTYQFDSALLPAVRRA
Sequence of ETV5 (P41161 whole entry): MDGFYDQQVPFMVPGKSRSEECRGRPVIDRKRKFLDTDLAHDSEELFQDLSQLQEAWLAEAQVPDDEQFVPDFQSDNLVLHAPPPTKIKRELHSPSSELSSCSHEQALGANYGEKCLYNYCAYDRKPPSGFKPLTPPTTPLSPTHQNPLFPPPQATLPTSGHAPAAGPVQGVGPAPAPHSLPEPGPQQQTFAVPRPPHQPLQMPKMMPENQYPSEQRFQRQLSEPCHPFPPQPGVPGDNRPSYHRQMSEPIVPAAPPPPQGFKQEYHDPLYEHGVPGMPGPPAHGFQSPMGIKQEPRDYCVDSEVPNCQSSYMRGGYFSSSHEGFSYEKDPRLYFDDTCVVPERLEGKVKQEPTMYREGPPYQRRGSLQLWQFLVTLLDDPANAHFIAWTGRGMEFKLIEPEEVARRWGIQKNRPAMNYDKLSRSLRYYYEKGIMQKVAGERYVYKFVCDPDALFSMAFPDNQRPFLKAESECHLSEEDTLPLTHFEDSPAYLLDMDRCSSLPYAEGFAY
Sequence of CRX (O43186 whole entry): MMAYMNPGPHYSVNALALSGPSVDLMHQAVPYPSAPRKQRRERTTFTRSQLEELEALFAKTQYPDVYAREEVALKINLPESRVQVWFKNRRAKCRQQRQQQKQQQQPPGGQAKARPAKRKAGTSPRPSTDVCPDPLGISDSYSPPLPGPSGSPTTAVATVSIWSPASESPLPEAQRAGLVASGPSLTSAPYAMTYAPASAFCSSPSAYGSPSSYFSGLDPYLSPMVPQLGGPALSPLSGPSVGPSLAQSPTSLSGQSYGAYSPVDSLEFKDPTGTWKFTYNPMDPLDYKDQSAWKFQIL
Sequence of HSF1 (Q00613 whole entry): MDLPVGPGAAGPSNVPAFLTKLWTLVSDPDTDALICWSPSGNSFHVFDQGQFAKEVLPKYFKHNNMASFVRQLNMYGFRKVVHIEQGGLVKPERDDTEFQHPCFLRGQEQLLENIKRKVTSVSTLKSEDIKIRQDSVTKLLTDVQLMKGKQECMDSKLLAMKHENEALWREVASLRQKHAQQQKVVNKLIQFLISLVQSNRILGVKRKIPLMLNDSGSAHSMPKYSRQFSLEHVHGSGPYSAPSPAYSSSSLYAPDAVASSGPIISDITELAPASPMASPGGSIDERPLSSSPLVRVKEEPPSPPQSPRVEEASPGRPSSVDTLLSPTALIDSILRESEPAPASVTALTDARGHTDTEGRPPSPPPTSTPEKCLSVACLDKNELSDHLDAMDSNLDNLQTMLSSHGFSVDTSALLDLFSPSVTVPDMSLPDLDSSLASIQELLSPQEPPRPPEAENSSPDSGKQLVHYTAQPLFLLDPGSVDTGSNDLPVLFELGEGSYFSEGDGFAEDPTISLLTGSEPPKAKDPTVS
Sequence of ETV1 (P50549 whole entry): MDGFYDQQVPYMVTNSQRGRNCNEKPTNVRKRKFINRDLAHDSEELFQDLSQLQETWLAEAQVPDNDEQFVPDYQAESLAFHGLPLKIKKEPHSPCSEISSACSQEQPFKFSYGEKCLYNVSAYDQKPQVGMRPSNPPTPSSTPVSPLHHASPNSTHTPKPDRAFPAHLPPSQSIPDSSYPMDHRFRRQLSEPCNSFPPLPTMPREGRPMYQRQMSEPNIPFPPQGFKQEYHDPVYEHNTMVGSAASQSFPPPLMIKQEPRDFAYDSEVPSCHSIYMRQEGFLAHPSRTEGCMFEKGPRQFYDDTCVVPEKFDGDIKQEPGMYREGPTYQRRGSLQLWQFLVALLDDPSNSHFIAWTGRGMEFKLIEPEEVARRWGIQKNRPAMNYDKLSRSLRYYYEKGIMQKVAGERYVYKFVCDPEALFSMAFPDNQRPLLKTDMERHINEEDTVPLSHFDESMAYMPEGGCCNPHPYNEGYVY
Sequence of ELF1 (P32519 whole entry): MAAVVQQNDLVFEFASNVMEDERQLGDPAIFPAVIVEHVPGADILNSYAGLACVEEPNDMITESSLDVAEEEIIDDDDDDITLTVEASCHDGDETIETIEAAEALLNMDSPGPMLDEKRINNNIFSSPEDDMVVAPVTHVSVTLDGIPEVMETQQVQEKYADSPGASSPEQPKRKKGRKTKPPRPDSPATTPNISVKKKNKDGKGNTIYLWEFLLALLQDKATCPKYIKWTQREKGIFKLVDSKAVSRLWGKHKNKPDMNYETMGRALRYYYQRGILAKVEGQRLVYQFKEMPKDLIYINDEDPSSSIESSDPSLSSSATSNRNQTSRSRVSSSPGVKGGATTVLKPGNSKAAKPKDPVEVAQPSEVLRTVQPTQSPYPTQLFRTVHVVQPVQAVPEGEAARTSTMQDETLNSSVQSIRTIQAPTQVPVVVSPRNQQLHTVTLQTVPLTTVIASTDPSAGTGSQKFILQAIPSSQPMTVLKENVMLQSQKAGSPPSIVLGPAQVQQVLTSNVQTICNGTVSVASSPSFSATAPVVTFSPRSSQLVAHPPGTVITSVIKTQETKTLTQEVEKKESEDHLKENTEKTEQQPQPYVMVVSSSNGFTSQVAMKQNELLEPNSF

CCTACG
binding signal [1]: 1.34 fold enrichment (6-mer frequency, TF over GST control) | binding signal [2]: 1.41 fold enrichment (6-mer frequency, TF over GST control) | binding signal [3]: 1.39 fold enrichment (6-mer frequency, TF over GST control) | binding signal [4]: 1.33 fold enrichment (6-mer frequency, TF over GST control) | binding signal [5]: 1.32 fold enrichment (6-mer frequency, TF over GST control) | binding signal [6]: 1.35 fold enrichment (6-mer frequency, TF over GST control) | binding signal [7]: 1.25 fold enrichment (6-mer frequency, TF over GST control) | binding signal [8]: 1.32 fold enrichment (6-mer frequency, TF over GST control) | binding signal [9]: 1.68 fold enrichment (6-mer frequency, TF over GST control) | binding signal [10]: 1.48 fold enrichment (6-mer frequency, TF over GST control) | binding signal [11]: 1.32 fold enrichment (6-mer frequency, TF over GST control) | binding signal [12]: 1.21 fold enrichment (6-mer frequency, TF over GST control) | binding signal [13]: 1.37 fold enrichment (6-mer frequency, TF over GST control) | binding signal [14]: 1.37 fold enrichment (6-mer frequency, TF over GST control) | binding signal [15]: 1.38 fold enrichment (6-mer frequency, TF over GST control) | binding signal [16]: 1.44 fold enrichment (6-mer frequency, TF over GST control) | binding signal [17]: 1.5 fold enrichment (6-mer frequency, TF over GST control) | binding signal [18]: 1.11 fold enrichment (6-mer frequency, TF over GST control) | binding signal [19]: 1.47 fold enrichment (6-mer frequency, TF over GST control)
